# Source: the supplement of paper PMC13392028
# Over roughly 4,100 sequences, “RBNS R-value (6-mer enrichment in protein-bound RNA vs input library)” has its median near 0.99; the highest 2% begin near 1.4. For the sample, the highest values were picked, then their nearest neighbours and some sequences at random.
# Tested on: PfIESI-1 RRM domain (Plasmodium falciparum ortholog aa 875-1232, GST fusion)
# Assay: RBNS R-value (6-mer enrichment in protein-bound RNA vs input library) (ratio); higher = stronger binding preference; the methods of the paper give 50 / 100 / 500 nM protein instead
# Experimental: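 RNA Bind-n-Seq: recombinant GST-tagged IESI-1 RRM domain was incubated at room temperature with a random 40-nt in vitro transcribed RNA library at 250, 500 or 1000 nM protein. Bound RNA was pulled down on glutathione beads and sequenced. R-value is the enrichment of each 6-mer in the bound RNA relative to the input library. Each 6-mer sits inside the random 40-mer context, not as an isolated oligo. Values are replicate 1 only.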
Sequence,RBNS R-value (protein concentration: 250 nM),RBNS R-value (protein concentration: 500 nM),RBNS R-value (protein concentration: 1000 nM)
AGAUGA,1.49,1.55,1.34
GCUGAU,1.77,1.76,1.47
AAUGCG,0.939,0.968,0.95
GAACUU,0.955,0.971,0.985
CAUUUA,0.761,0.749,0.752
CGAUCG,0.905,0.881,0.937
CAAAGA,1.13,1.21,1.2
ACCUGC,1.09,1.03,1.07
AAUAAU,0.738,0.867,0.789
AUGCGU,0.924,0.929,0.959
GCCUGA,1.45,1.4,1.32
GACGAG,1.12,1.13,1.11
GUAUUG,0.976,0.938,0.944
UCUGCG,0.996,0.968,1
GAGAAG,1.33,1.36,1.29
GAUUGG,1.37,1.37,1.25
CAUUGC,0.987,0.973,0.976
CGAAAA,1.17,1.28,1.23
UUCUAC,0.96,0.873,0.911
UUGACG,1.14,1.1,1.07
UCUGAG,1.12,1.1,1.14
GAUAGC,1.44,1.48,1.3
CGUAAA,0.871,0.956,0.929

Sequence,RBNS R-value (protein concentration: 250 nM),RBNS R-value (protein concentration: 500 nM),RBNS R-value (protein concentration: 1000 nM)
AAUUCC,1.16,1.15,1.16
UGAUAC,1.59,1.68,1.47
GACACU,1.2,1.19,1.14
GUCUUC,0.908,0.868,0.954
CCUGAA,1.17,1.17,1.18
ACUUGC,1.02,0.979,1.01
AAUUCG,0.99,1.06,1.02
UCCGUC,0.938,0.878,0.944
CCCUCU,0.993,0.894,0.949
UACCUA,0.87,0.814,0.831
ACCGAG,1.34,1.24,1.25
CUGCGG,1.03,0.975,1.05
AGAAAA,1.27,1.48,1.35
GAUUGU,1.04,1.04,0.998
CCUGCG,1.1,1.05,1.1
GCUGAC,1.07,1.02,1.07
CAUUUG,1.03,1.08,1.04
GUGUGG,0.869,0.812,0.921
AUGAUG,3.17,3.42,2.39
AAUUUU,0.989,1.08,1.03
GCACUA,0.903,0.86,0.892
CCGAUG,1.38,1.35,1.29
AGGUAA,0.909,0.998,0.997

Sequence,RBNS R-value (protein concentration: 250 nM),RBNS R-value (protein concentration: 500 nM),RBNS R-value (protein concentration: 1000 nM)
UAUGUC,0.791,0.772,0.81
AUGCGG,1.02,1.01,1.01
GCUUGA,1.36,1.4,1.28
CAUCUC,0.925,0.891,0.96
AGCAGG,1.02,1.05,1.12
AGUGAC,1.02,1.05,1.03
UAUGCC,0.946,0.891,0.903
GAUUGA,1.61,1.69,1.43
UAUGCA,0.846,0.862,0.85
AACCAA,0.985,1.04,1.01
CUACAU,0.824,0.777,0.777
CCAUGU,0.923,0.903,0.916
AAAUAG,0.904,1.06,0.986
CAUGUG,0.924,0.964,0.964
AGUAAA,0.862,1.01,0.909
UCUGAU,1.88,1.98,1.58
CAGAAC,1.11,1.13,1.13
UUGAUC,1.32,1.35,1.22
CAGAUA,0.988,1.03,0.99
UCUGAC,1.02,0.998,1.05
UAUUAC,0.773,0.754,0.724
CGGGGA,1.15,1.1,1.16
GCGAAU,1.01,1.07,1.04

Sequence,RBNS R-value (protein concentration: 250 nM),RBNS R-value (protein concentration: 500 nM),RBNS R-value (protein concentration: 1000 nM)
GGUGAC,0.986,0.987,1.01
CGAUGU,1.13,1.16,1.09
UUCGAG,1.1,1.12,1.14
GAUGCA,1.39,1.42,1.29
GAUGGC,1.85,1.82,1.48
GAUAGA,1.21,1.3,1.18
ACCUGG,1.19,1.11,1.17
UUUAAG,0.833,0.879,0.837
AGAUAU,0.955,1.04,0.969
ACUGAC,1.04,1.03,1.04
UCAUAC,0.811,0.758,0.768
GAUGGG,1.47,1.46,1.34
ACGCCU,1.07,0.995,1.03
UAAUCC,0.907,0.864,0.872
UAUUCA,0.803,0.794,0.796
GAUAAC,1.16,1.26,1.15
CCCUGG,1.17,1.09,1.15
UGAUAA,1.67,1.89,1.54
AGAGAA,1.34,1.48,1.37
GAAAAA,1.29,1.48,1.37
AGUCCC,1.01,0.956,1.01
GUGAUA,1.31,1.43,1.28
GCAUGG,0.998,0.987,1.04
